Source: PubChem
HIF-2a inh: inhibitors of HIF-2a; 786-0 RCC cells HIF-2a reporter, luciferase luminescence, overnight; inhibition, % at 18.8 µM; 360,000 compounds, 0.72% hits;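 active means inhibition of the luminescence signal of 40% or more relative to plate controls, in a single-dose primary screen at 18.75 µM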
TROY signal inh: TROY signaling inhibition. inhibition, % at 10 µM. Q293 LMP1-TROYcd NF-kB luciferase reporter, 4 h. AID 1347056. 360,000 compounds, 0.98% hits;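 active means compounds whose plate-normalised and pattern-corrected inhibition of the luciferase reporter signal at the single screening dose is 50% or more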
LMP1 NFkB inh: reduces LMP1-driven NF-kappaB luciferase signal | AID 504558 | LMP1-induced NF-kappaB luciferase reporter cells, luminescence | inhibition, % at 12.5 µM | 350,000 compounds, 0.69% hits; in the data active means inhibition above about 41%; inconclusive means no clear call, values can overlap the other calls;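 further: 0% = neutral control wells and 100% = reference inhibitor control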
TWEAK Fn14 block: blocks TWEAK-Fn14 interaction in a reporter cell assay. inhibition, % at 10 µM. 360,000 compounds, 2% hits. TWEAK-stimulated Fn14 reporter cells, luciferase luminescence, 8 h. AID 1159606; in the data active means inhibition above about 50%
MITF TRPM1 inh: MITF TRPM1 promoter inhibition in SK-MEL-5 cells; SK-MEL-5 TRPM1 promoter luciferase, 24 h; inhibition, % at 12.5 µM; 330,000 compounds, 0.83% hits;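 active means mean inhibition across replicates of 60% or more, whatever share of single replicates reaches that level; inconclusive means some that reach 60%, reason not given; inactive means mean inhibition across replicates below 60%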
Shn3 3UTR inh: inhibitors of Schnurri-3 3'UTR reporter in osteoblasts. inhibition, % at 12.5 µM. 360,000 compounds, 0.52% hits. Clone20 osteoblast Shn3 3'UTR firefly luciferase, 24 h;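 active means mean inhibition of at least 75% with every replicate also reaching 75%; inconclusive means mean inhibition at least 75% but some replicate below; inactive means mean inhibition below 75%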;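 further: 0% = median of neutral control wells and 100% = pilot-screen positive control compound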
* hit, by the source's call; ? = inconclusive; nt = no result shown; ! = not confirmed by another sample. Shown are actives, neighbours in structure and some others; about 3.4% of the full set was active somewhere.

SMILES	HIF-2a inh	TROY signal inh	LMP1 NFkB inh	TWEAK Fn14 block	MITF TRPM1 inh	Shn3 3UTR inh
Cn1c(N=NC(=O)c2ccccc2)c(O)c2ccccc21	-49	39	36	69*	20	-69
Cc1ccc(-n2[nH]c(C)c(C=NC34CN5CN(CN(C5)C3)C4)c2=O)cc1C	-9	-2	-5	4	6	-54
CCN(C(=O)COC(=O)CNC(=O)C1CCCCC1)c1ccccc1	1	-5	3	15	-11	22
CCCNC(=O)C1(C)CCCN(C(=O)c2ccc(F)c(Cl)c2)C1 (stereo not drawn)	4	-4	nt	-1	nt	18
CCCCCCCCN1C(=O)[C@H](CC(=O)N2CCC(c3ccccc3)CC2)C[C@@]2(C(=O)OC)CC(C)(C)CC=C12	5	nt	nt	nt	nt	nt
N=c1n(Cc2ccccc2)c2ccccc2n1CC(O)COc1ccccc1 (stereo not drawn)	6	13	-18	8	38	89*
COc1ccc(/C=C2/C(=O)ON=C2c2ccccc2)cc1OC	41*	-37	9	-9	28	12
CC(=Nc1ccccc1)C1=C(O)C(Cc2ccccc2)NC1=O (stereo not drawn)	-152	-23	-3	-20	5	9
N#CC1C(=O)c2ccccc2C1c1ccccc1 (stereo not drawn)	31	52*	-3	-20	16	71
CCC(CC)COC(=O)C1=C(C)NC(=O)NC1c1ccccc1Br (stereo not drawn)	16	8	3	81*	-13	24
O=C(Nc1ccc2c(c1)OCO2)C1Cc2c(-c3ccc(Cl)cc3)ccnc2O1 (stereo not drawn)	-14	36	nt	47	nt	29
CCCCCCCCNC(C)C(O)c1ccc(SC(C)C)cc1 (stereo not drawn)	22	18	-94	-36	83*	96*
COc1cccc(-c2nnc(SC(C(=O)c3c[nH]c4ccccc34)c3ccccc3)n2C)c1 (stereo not drawn)	24	25	8	51*	8	1
O=C(C(c1ccccc1)N1CCOCC1)N1CCOCC1 (stereo not drawn)	18	0	-2	4	-8	2
COc1cc2c(c(OC)c1OC)-c1ccc(OC)c(=O)cc1C(N)CC2 (stereo not drawn)	22	19	-2	64*	39	7
CCc1ccc(NC(=S)/N=C(\N)Nc2nc(C)c3cc(CC)ccc3n2)cc1	-21	41	11	57*	17	11
Cc1cccc(C)c1NC(=O)CN(C)C(=O)c1cc(S(=O)(=O)N(C)C)ccc1N1CCCC1	7	7	3	-4	-4	87*
O=c1[nH]c(=O)n([C@H]2C[C@H](O)[C@@H](CO)O2)cc1F	-3	-6	50*	-3	28	76
CCOC(=O)C1=C(C)NC(C)=C(C(=O)OCC)C1c1cn(-c2ccccc2)nc1-c1ccco1	7	-33	76*	-29	0	-5
CCOC(=O)c1ccc(NC(=O)C2CCCN(S(=O)(=O)c3ccc(F)cc3)C2)cc1 (stereo not drawn)	19	45	18	58*	22	20
CCC[C@H]1CN(c2ccccc2)C(=O)[C@@H]1CC(=O)Nc1ccc(Br)cc1	3	-6	-1	7	nt	-18
CCN(c1ccccc1)S(=O)(=O)c1cc(C(=O)Nc2ccc(Br)cc2)ccc1F	-19	41	6	78*	31	74
CSCC[C@H](NC(=O)OC(C)(C)C)C(=O)N/N=C/c1cccc2nccnc12	22	17	-1	93*	7	-34
Cc1ccc(C(C(=O)NC2CCCC2)N(C(=O)CNC(=O)c2ccco2)c2ccccc2)o1 (stereo not drawn)	10	5	2	14	5	2
Cc1cccc(C(=O)Nc2ccc3c(c2)ncn3C)c1	-221	-25	-23	17	-121	-94
SMILES	HIF-2a inh	TROY signal inh	LMP1 NFkB inh	TWEAK Fn14 block	MITF TRPM1 inh	Shn3 3UTR inh
Cc1ccc2c(c1C)-c1c(ccc(C)c1C)C(=O)C2=O	66*	61*	0	86*	108*	54
CC(C)C[C@H]1CNC(=S)N1CC1CCN(CC2CCCC2)CC1	2	-3	-1	-3	-6	-4
NC(=O)c1ccc(OCC(F)(F)F)nc1	15	-8	-5	5	7	-1
O=C(Nc1ccc(S(=O)(=O)N2CCCC2)cc1)c1ccc(CN2CCc3ccccc3C2)cc1	15	33	18	68*	32	85
Cc1ccc(S(=O)(=O)N2CCCN(C(=O)c3ccc(-n4cccn4)cc3)CC2)cc1	13	5	0	-4	-5	5
FC(F)(F)c1nnc(-c2ccccc2)nc1N1CCCC1	8	-1	-1	10	-2	-4
COc1ccc(CCN2CC(C(=O)OCC(=O)N(C)CC(=O)Nc3ccccc3Cl)CC2=O)cc1OC (stereo not drawn)	8	0	-8	5	2	9
O=Nc1c(O)c2ccccc2c2ccccc12	24	42	3	98*	97*	79
CC(C)NC(=O)COC(=O)c1cc(F)c(F)cc1Cl	7	4	-3	10	0	9
COc1ccccc1/C=N/Nc1cc(C)nc2ccc(C)cc12	-78	-10	-3	-5	12	-95
N/C(=N\OC(=O)c1ccccc1[N+](=O)[O-])c1ccccn1	-243	14	20	34	-31	-50
COc1ccc2c(c1)CCc1cc(C(=O)N3CCN(c4ccc(N5CCOCC5)nn4)CC3)sc1-2	-30	56*	14	45	nt	-7
C=CCN1CCc2cc(O)c(O)cc2C(c2ccccc2)C1 (stereo not drawn)	11	11	77*	17	4	19
CC(C)c1cccc(-c2ccc3c(c2)S(=O)(=O)c2cccc(C(=O)NC4CCCC4)c2C3=O)c1	-4	23	-11	-91	4	25
CCOC(=O)C(C)(C)N(Cc1cccc(C)c1)S(=O)(=O)c1cccc([N+](=O)[O-])c1	12	14	-10	0	-14	8
CCN(C(=O)COC(=O)CN(C)S(=O)(=O)c1ccc(NC(C)=O)cc1)C1CCS(=O)(=O)C1 (stereo not drawn)	10	14	-9	-7	-13	-5
O=P(Nc1ccccc1)(Nc1ccccc1)c1ccccc1	17	6	9	29	0	-11
Oc1ccccc1C(=S)N1CCN(c2cccc(Cl)c2)CC1	10	-11	-3	-8	2	7
CC(C)c1ccc(N=Cc2c(O)c3ccccc3oc2=O)cc1	-74	69*	-27	82*	-3	4
O=C(Nc1ccc(NC(=O)C2CC2)cn1)c1ccccc1Cl	-148	-38	3	-41	-35	-28
Cc1ccc(C(=O)/C=C/c2ccc(-c3ccc(C)cc3)o2)cc1	20	-9	-15	24	-1	92*
